D2 antagonist – HTS Assay for Allosteric Antagonists of the Human D2 Dopamine Receptor: Primary Screen for Antagonists; D(2) dopamine receptor (Homo sapiens), P14416; HEK293 TREx D2 cells, calcium flux, dopamine EC80; inhibition, % at 10 µM; 340,000 tested, 2% active; AID 485344, 2010; in the data active = inhibition above about 30%; inactive = below that, where a call was filed
Target sequence (P14416 whole entry, looked up): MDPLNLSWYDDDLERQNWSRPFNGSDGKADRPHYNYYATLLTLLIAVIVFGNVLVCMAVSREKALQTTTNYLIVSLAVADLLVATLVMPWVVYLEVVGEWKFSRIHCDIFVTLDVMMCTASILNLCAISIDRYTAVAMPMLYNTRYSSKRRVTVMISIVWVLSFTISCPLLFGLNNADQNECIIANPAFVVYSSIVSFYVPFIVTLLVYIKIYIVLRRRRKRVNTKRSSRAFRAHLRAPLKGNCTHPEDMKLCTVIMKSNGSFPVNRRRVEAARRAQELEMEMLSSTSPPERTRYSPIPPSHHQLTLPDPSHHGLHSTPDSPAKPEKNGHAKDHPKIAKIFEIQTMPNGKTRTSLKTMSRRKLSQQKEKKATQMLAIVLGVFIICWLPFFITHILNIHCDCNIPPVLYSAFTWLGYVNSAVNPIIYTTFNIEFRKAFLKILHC
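Read-out: kinetic calcium fluorescence (1 cycle/s) in inducible HEK293 T-REx D2 cells after an EC80 dopamine addition that followed 180 s compound preincubation. Loss of the dopamine response indicates antagonism.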
D2 ag-1 – HTS Assay for Allosteric Agonists of the Human D2 Dopamine Receptor: Primary Screen for Agonists; D(2) dopamine receptor (Homo sapiens), P14416; HEK293 T-REx D2 cells, calcium flux agonist mode; activation, % at 2 µM; 340,000 tested, 0.53% active;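 active = activation over 3 SD above normal in the single-dose calcium agonist read, cut at about 30% in these data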
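Tetracycline-induced HEK293 Trex cells with D2 receptor force-coupled to calcium signaling, plated overnight at 30 C and loaded with no-wash calcium dye. Calcium flux read kinetically for 180 s after compound addition; responses flag agonists.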
D2 PAM-1 – HTS Assay for Positive Allosteric Modulators of the Human D2 Dopamine Receptor: Primary Screen for Potentiators; AID 485347, 2010; 340,000 tested, 0.34% active; potentiation, % at 10 µM; D(2) dopamine receptor (Homo sapiens), P14416; HEK293 T-REx D2, calcium flux, EC20 dopamine potentiation;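 active = potentiation over 3 SD above the plate norm, cut at about 30% in these data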
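Tetracycline-induced Hek293 Trex D2 cells, force-coupled to calcium, loaded with no-wash calcium dye. Compound added with 180 s kinetic read for agonism, then EC20 dopamine and a further 180 s read for potentiation.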
D2 ag-2 – Beta-Arrestin HTS for Positive Allosteric Modulators of the Human D2 Dopamine Receptor: Agonists; D(2) dopamine receptor (Homo sapiens), P14416; activation, % (concentration not given with the values); 360,000 tested, 0.084% active; AID 624465, 2012; DiscoveRx PathHunter D2 beta-arrestin, luminescence, 90 min; 100% = 57 uM dopamine signal; in the data active = activation above about 40%
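DiscoveRx PathHunter D2 beta-arrestin cells (2,100/well) attached overnight, then compound-stimulated 90 min at 37 C in HBSS/10 mM HEPES/0.1% Tween-20 buffer; beta-galactosidase complementation read by luminescence after 1 h at ambient temperature. Dopamine 57 uM final (EC100) as control.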
D2 PAM-2 – Beta-Arrestin HTS for Positive Allosteric Modulators of the Human D2 Dopamine Receptor: Potentiators | D(2) dopamine receptor (Homo sapiens), P14416 | DiscoveRx D2 beta-arrestin cells, luminescence, 90 min; 100% = 57 uM dopamine signal | potentiation, % (no concentration beside the values) | 360,000 tested, 0.23% active | AID 624464, 2012; in the data active = potentiation above about 50%
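PathHunter D2 cells, attached overnight at 37 deg C, received compound in DMSO plus dopamine at EC20 (50 nM final) for 90 min at 37 deg C. Beta-arrestin recruitment was read as luminescence after 1 h with detection reagent at ambient temperature.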
A number is an active result. In the library only some 2.4% were active in any assay of this set; here they are far more common.

Screening CC(C)c1onc(C(=O)Nc2cccc(O)c2)c1[N+](=O)[O-] returned D2 antagonist inactive, D2 ag-1 inactive, D2 PAM-1 inactive, D2 ag-2 inactive and D2 PAM-2 inactive.
For O=C(c1ccccc1)N1CCCCCC1 the results were D2 antagonist inactive, D2 ag-1 inactive, D2 PAM-1 inactive, D2 ag-2 inactive and D2 PAM-2 inactive.
Screening CSc1ccc(S(=O)(=O)N2CCC(C(=O)NCC3CCCO3)CC2)cc1 (stereo unspecified) returned D2 antagonist inactive, D2 ag-1 inactive, D2 PAM-1 33, D2 ag-2 inactive and D2 PAM-2 inactive.
Screening CCCc1cc(=O)oc2c3c(cc(OCC(=O)N[C@@H](C)C(=O)O)c12)OC(C)(C)CC3 returned D2 antagonist 33, D2 ag-1 inactive, D2 PAM-1 inactive, D2 ag-2 inactive and D2 PAM-2 inactive.
For COc1ccc(O)c(C(=O)c2cc(C(=O)NCCc3ccccc3)c(=O)n(CCc3ccccc3)c2)c1 the results were D2 antagonist inactive, D2 ag-1 inactive, D2 PAM-1 inactive, D2 ag-2 inactive and D2 PAM-2 69.
`O=C(Nc1ccc(F)c(F)c1)C1CCN(S(=O)(=O)c2cccc3nonc23)CC1` gave D2 antagonist inactive, D2 ag-1 inactive, D2 PAM-1 30, D2 ag-2 inactive and D2 PAM-2 inactive.
Screening C/C(=N\Nc1ccc(Cl)c(C(=O)O)c1)c1ccc(N2CCOCC2)cc1 returned D2 antagonist 33, D2 ag-1 inactive, D2 PAM-1 inactive, D2 ag-2 inactive and D2 PAM-2 inactive.
Cc1ccccc1OCC(O)CN1CCN(C)CC1 (stereo unspecified) was read as D2 antagonist inactive, D2 ag-1 inactive, D2 PAM-1 inactive, D2 ag-2 inactive and D2 PAM-2 inactive.
Screening Cc1cccc(OCCCCn2nnc3sc4c(c3c2=O)CCC(C)C4)c1 (stereo unspecified) returned D2 ag-1 inactive and D2 PAM-1 inactive.
`CCN(CC)CCOc1c(C)cccc1Cl` gave D2 antagonist 62.0, D2 ag-1 inactive, D2 PAM-1 inactive, D2 ag-2 inactive and D2 PAM-2 inactive.
`COc1ccc(CCN(C)C(=O)CCNS(=O)(=O)c2ccccc2C(F)(F)F)cc1OC` gave D2 antagonist 34.7, D2 ag-1 inactive, D2 PAM-1 inactive, D2 ag-2 inactive and D2 PAM-2 inactive.
`COc1ccc(CC2(CO)CCN(C/C=C/c3ccccc3OC)CC2)cc1` gave D2 antagonist inactive, D2 ag-1 inactive, D2 PAM-1 inactive, D2 ag-2 inactive and D2 PAM-2 inactive.
Cc1ccccc1C(=O)NCc1ccc2c(c1)CCN2C(=O)c1ccccc1 was read as D2 ag-1 inactive and D2 PAM-1 inactive.
Screening Cc1ccc(-c2c[n+](Cc3ccc(Cl)cc3)c3n2CCC3)cc1 returned D2 antagonist inactive, D2 ag-1 inactive, D2 PAM-1 inactive, D2 ag-2 inactive and D2 PAM-2 inactive.
`O=C(Nc1cc(C(F)(F)F)ccc1Cl)c1cc(S(=O)(=O)NCc2ccccc2)ccc1F` gave D2 ag-1 inactive and D2 PAM-1 inactive.
Cc1cccc(CNC(=O)C2CCN(c3nc4ccc(Cl)cc4[nH]3)CC2)c1 was read as D2 ag-1 inactive.
`CC(=O)Nc1cccc(NC(=O)Nc2cccc3ccccc23)c1` gave D2 antagonist 46, D2 ag-1 inactive, D2 PAM-1 inactive, D2 ag-2 inactive and D2 PAM-2 inactive.
For O=C(c1ccc(F)cc1)C1CCN(C(=O)c2ccc(F)cc2)CC1 the results were D2 antagonist 41, D2 ag-1 inactive, D2 PAM-1 inactive, D2 ag-2 inactive and D2 PAM-2 inactive.
`Cc1ccc(NC(=O)CCNCc2ccco2)cc1S(=O)(=O)N(C)C` gave D2 antagonist 33.6, D2 ag-1 inactive, D2 PAM-1 inactive, D2 ag-2 inactive and D2 PAM-2 inactive.
Screening Cc1ccc(C(=O)c2sc(Nc3ccc(F)cc3)nc2N)c(C)c1 returned D2 ag-1 inactive and D2 PAM-1 inactive.
For CCC(C(=O)NCCc1ccc(OC)c(OC)c1)n1nc(C)c2sc3ccccc3c2c1=O (stereo unspecified) the results were D2 PAM-1 inactive.
O=C(NCC1CCCO1)c1cccc(S(=O)(=O)N2CCCCC2)c1 (stereo unspecified) was read as D2 antagonist 31, D2 ag-1 inactive, D2 PAM-1 inactive, D2 ag-2 inactive and D2 PAM-2 inactive.
Screening Cc1cccc(N2CCN(C(=O)c3cc4c(=O)[nH]c5ccc(C)cc5c4s3)CC2C)c1 (stereo unspecified) returned D2 PAM-1 inactive.
Screening O=c1cc2oc3cc(O)c(O)cc3c(-c3ccccc3[N+](=O)[O-])c-2cc1O returned D2 antagonist 31.4, D2 ag-1 inactive, D2 PAM-1 inactive, D2 ag-2 inactive and D2 PAM-2 inactive.
`CCN1CCSc2ccc(C(=O)NCc3ccc(OC(C)C)cc3)cc21` gave D2 antagonist 59.7, D2 ag-1 inactive, D2 PAM-1 inactive, D2 ag-2 inactive and D2 PAM-2 inactive.
For Cc1cc(=O)oc2cc(OCC(=O)NC3CCCC3)ccc12 the results were D2 antagonist inactive, D2 ag-1 inactive, D2 PAM-1 30.6, D2 ag-2 inactive and D2 PAM-2 inactive.
Screening Cc1ccc(C)c(S(=O)(=O)NCC(c2ccco2)S(=O)(=O)c2ccc(F)cc2)c1 (stereo unspecified) returned D2 ag-1 inactive and D2 PAM-1 inactive.
`Brc1ccc(-c2noc(COc3ccc4c(c3)CCC4)n2)o1` gave D2 antagonist 42.7, D2 ag-1 inactive, D2 PAM-1 inactive, D2 ag-2 inactive and D2 PAM-2 inactive.
Screening CN1C(=CC=C2C=C(I)C(=O)C(I)=C2)C(C)(C)c2ccccc21 returned D2 antagonist inactive, D2 ag-1 inactive, D2 PAM-1 inactive, D2 ag-2 inactive and D2 PAM-2 inactive.
Screening COc1ccc(/C(N)=N/OC(=O)c2c(-c3ccccc3Cl)noc2C)cc1OC returned D2 antagonist inactive, D2 ag-1 inactive, D2 PAM-1 inactive, D2 ag-2 inconclusive and D2 PAM-2 56.

Source: PubChem (National Center for Advancing Translational Sciences (NCATS))
